The list is not random: actives were taken first. Their share in the collection is about 21%.
Shiga inhibitor = Shiga toxin inhibition; inhibition, % at 38.7 µM; AID 2315; actives 9.2% (n = 290,000); Vero cells, Shiga toxin protein synthesis inhibition reporter; in the data active means inhibition mostly above about 28%, no sharp cut-off; inactive means mostly below about 43%
FBPA Giardia inh = Giardia lamblia aldolase inhibition | A8B2U2 | purified Giardia FBPA | Potency, µM (doses to about 59.6 µM), hits mostly inhibitors | actives 0.71% (n = 290,000) | AID 2451; further: nearly all actives have a fitted effect of over 55% in size
Target sequence (A8B2U2 whole entry, looked up): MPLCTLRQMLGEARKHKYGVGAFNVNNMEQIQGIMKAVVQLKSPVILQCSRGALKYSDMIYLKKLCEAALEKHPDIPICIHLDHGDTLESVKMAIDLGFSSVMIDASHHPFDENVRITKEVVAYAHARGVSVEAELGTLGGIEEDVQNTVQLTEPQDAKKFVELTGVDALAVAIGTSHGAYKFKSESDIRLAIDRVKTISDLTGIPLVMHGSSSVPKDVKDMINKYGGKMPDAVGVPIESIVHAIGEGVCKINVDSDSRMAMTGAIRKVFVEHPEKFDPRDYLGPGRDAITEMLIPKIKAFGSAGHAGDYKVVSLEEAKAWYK
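40 nM FBPA preincubated 10 min at RT with compound (up to 57.5 uM final), then substrate plus GAPDH/TPI/NAD/arsenate coupling and diaphorase/resazurin added. Fluorescence read after 20 min at RT, 525/598 nm.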
CHX counter = counter-screen for Shiga toxin inhibitors: cycloheximide protein synthesis inhibition. cell reporter, cycloheximide protein synthesis inhibition counterscreen. AID 2314. max response, %. actives 12% (n = 300,000); in the data active means max response mostly above about 13%, no sharp cut-off; inactive means mostly below about 14%; further: read at 38.3 µM for the half of the compounds with a filed dose
Pf growth 96h = P. falciparum growth inhibition at 96 hour, primary screen for plastid delayed-death inhibitors. Potency, µM (series often up to 28.7 µM), most hits filed as inhibitors. P. falciparum luciferase reporter growth, 96 h. actives 6.9% (n = 320,000). AID 504834
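Two-generation exposure (96 h) targets delayed-death phenotype. Reporter parasites carrying integrated firefly luciferase, in red cells at 2% hematocrit and 0.05% parasitemia final, kept at 37 C, 5% CO2; luminescence loss indicates inhibition.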
NS1 inh = inhibitors of influenza NS1 protein function | Potency, µM (series often up to 46.1 µM) | actives 0.4% (n = 270,000); calls by dose curve; further: actives are rising curves; nearly all actives have a fitted effect of over 50% in size
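S. cerevisiae expressing influenza A NS1, grown in glucose, washed, then diluted 1:100 into pH 6.0 -URA galactose medium with 23 nl compound. Growth recovery read as OD600; NS1-free strain serves as control.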
Pf growth 48h = inhibits P. falciparum growth in the first generation, 48 h. P. falciparum luciferase growth in erythrocytes, 48 h. Potency, µM (highest dose often 28.7 µM), most hits filed as inhibitors. actives 5.9% (n = 310,000). AID 504832
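Read-out is firefly luciferase luminescence from an integrated reporter in P. falciparum, so falling signal marks reduced parasite growth. Infected erythrocytes were at 2% hematocrit and 0.1% parasitemia (final) in Albumax-supplemented RPMI 1640.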
Of the large screens only hits and unclear results are named; the others gave an inactive call. Unless noted, the call rests on the fitted dose curve; in most records, active means well fitted curve in the direction sought with a large enough effect; inconclusive means small, poorly fitted or top-dose-only effect, or another doubt; inactive means no such curve, though single readings can be large; an effect the other way counts as inactive or inconclusive.

COc1ccc(-n2nnnc2SCC#CCO)cc1	Pf growth 96h 0.47µM
NC1=NC(c2cccc(Cl)c2)N(CCc2ccc(F)cc2)C(N)=N1 (configuration not stated)	Pf growth 96h inconclusive
CCOc1ccc(NC(=S)Nc2ccc3nsnc3c2)cc1	Shiga inhibitor 57, FBPA Giardia inh inconclusive, CHX counter 33, Pf growth 48h inconclusive
Cc1cc(C)nc(NC(=O)/C=C/c2ccc3c(c2)OCO3)c1	Shiga inhibitor 66.2, CHX counter 52.0
COc1ccc2c(c1)CCc1c(C(=O)N3CCCCCC3)noc1-2	Shiga inhibitor 114, CHX counter 46, Pf growth 96h inconclusive
CC1(C)CC(=O)C2=C(C1)NC1=C(C(=O)c3ccccc31)C2c1ccccc1 (configuration not stated)	Pf growth 96h inconclusive, Pf growth 48h 13µM
C=CCn1c(-c2cccc(Cl)c2)n[nH]c1=S	none
COc1cccc(-c2nnc(SCC(=O)N3CCCc4ccccc43)o2)c1	Shiga inhibitor 19.4
Cc1ccc(C(=O)NCC(=O)OC(C)C(=O)NC2CCCc3ccccc32)cc1 (configuration not stated)	none (no result: Shiga inhibitor, FBPA Giardia inh, CHX counter, NS1 inh)
O=C(Nc1nccs1)c1csc2c1CCCC2	Shiga inhibitor 88, CHX counter 36, Pf growth 96h inconclusive
O=C(c1ccncc1)N1c2ccccc2Sc2ccccc21	none (no result: NS1 inh)
COc1ccc(-c2nc3cnc(N(C)C)nc3n(C[C@H]3CCCO3)c2=O)cc1	none (no result: Shiga inhibitor, CHX counter, Pf growth 96h, NS1 inh, Pf growth 48h)
CCc1nonc1NC(=O)COc1ccc(Cl)c(C)c1	Pf growth 96h 4.1µM, Pf growth 48h inconclusive (no result: FBPA Giardia inh)
CCCc1nn2c(=O)cc(CSCC(=O)Nc3nnc(CC)s3)nc2s1	Pf growth 96h 10µM (no result: FBPA Giardia inh)
CCCCCCCCC1OC1CCCCCCCC(=O)O (configuration not stated)	none (no result: Shiga inhibitor, CHX counter, Pf growth 96h, NS1 inh, Pf growth 48h)
Cc1ccc(Cn2nc(-c3ccccc3)nc2-c2ccccc2)cc1	Shiga inhibitor 121, CHX counter 45
COc1cccc(CNC(=O)CN2C(=O)NC(c3ccccc3)(c3ccccc3)C2=O)c1	none (no result: Shiga inhibitor, FBPA Giardia inh, CHX counter, NS1 inh)
COc1cccc(Nc2ncc(C#N)c(N)n2)c1	Shiga inhibitor 81, CHX counter 39, Pf growth 96h inconclusive
CN(CC(=O)Nc1ccccc1Cl)C(=O)c1cccc(S(=O)(=O)N2CCN(Cc3ccccc3)CC2)c1	Pf growth 48h inconclusive (no result: Shiga inhibitor, FBPA Giardia inh, CHX counter, NS1 inh)
NC(=O)C1CCC(NC(=O)OCc2ccccc2)CC1 (configuration not stated)	Pf growth 96h 6.6µM
COc1cccc(CNc2nc3ccccc3n2CCN2CCCCC2)c1OC	Pf growth 48h inconclusive
COc1ccc(-c2cc(C(=O)OCC(=O)N(C)C3CCS(=O)(=O)C3)c3ccccc3n2)cc1OC (configuration not stated)	CHX counter 16.9 (no result: NS1 inh)
Nc1[nH]ncc1S(=O)(=O)c1ccccc1	none
C/C(=N\NC(=O)C1(C)CC1(Br)Br)c1cccc(NC(=O)c2ccc(C)o2)c1 (configuration not stated)	Shiga inhibitor 51.6, CHX counter 28.4, Pf growth 48h inconclusive (no result: FBPA Giardia inh)
COc1ccc(C2C(C(=O)c3ccccc3)N3c4ccccc4C=CC3C2[N+](=O)[O-])cc1 (configuration not stated)	CHX counter 22, Pf growth 96h 9.3µM, Pf growth 48h inconclusive
CCn1cc(Cl)c(C(=O)N2N=C(c3ccc4ccccc4c3)CC2c2ccccc2O)n1 (configuration not stated)	Pf growth 96h 1.5µM, Pf growth 48h 2.1µM
COc1cccc(CN(C)C(=O)c2cc(COc3c(F)cccc3F)on2)c1	CHX counter 21.9
CC(C)N1C(=S)N(Cc2ccco2)C(=O)C1CC(=O)Nc1ccccc1 (configuration not stated)	Pf growth 96h inconclusive, Pf growth 48h 1µM (no result: NS1 inh)
COc1ccc(Nc2ccc3c(c2)=NC2(CCCCC2)[N+]=3[O-])cc1	Shiga inhibitor 59, FBPA Giardia inh inconclusive, CHX counter 26, Pf growth 96h inconclusive, Pf growth 48h 12µM
CCOC(=O)C1(CCOc2ccccc2)CCN(Cc2ccc(F)c(OC)c2)CC1	Pf growth 96h 14.7µM
O=C(NCCN1CCN(C(=O)c2ccc(F)cc2)CC1)c1ccc(F)cc1	Pf growth 96h 12µM
COc1ccc2occ(C(=O)c3coc4ccc(O)c(CN(C)C)c34)c2c1	Pf growth 48h 8.28µM (no result: Pf growth 96h)
O=C(Nc1ccc(Cl)c(Cl)c1)c1cccnc1	CHX counter 35, Pf growth 96h inconclusive (no result: Shiga inhibitor)
O=C(Nc1ccc(F)cc1F)N1CCN(CCc2ccccc2)CC1	Pf growth 48h 2.3µM
CCOC(=O)C1=C(Nc2ccccc2)CC(C)(O)C(C(=O)OCC)C1c1ccc(Cl)cc1 (configuration not stated)	Pf growth 96h 12µM, Pf growth 48h inconclusive
N#CCCn1c(=O)cnc2cnc(Oc3ccccc3)nc21	none (no result: Shiga inhibitor, CHX counter, Pf growth 96h, NS1 inh, Pf growth 48h)
O=C(CN1C(=O)NC(Cc2c[nH]c3ccccc23)C1=O)NCCc1ccccc1 (configuration not stated)	none
CCc1ccc(OCC(=O)Nc2ncn[nH]2)cc1	Shiga inhibitor 57.6, CHX counter 24.8 (no result: NS1 inh)
N=C1C(c2nc3ccccc3s2)=C(O)CN1Cc1ccco1	Shiga inhibitor 67, CHX counter 26 (no result: Pf growth 96h)
COc1cc2ccccc2cc1C(=O)Nc1sc2c(c1C(N)=O)CCN(C(C)C)C2	Pf growth 96h 5.9µM, Pf growth 48h 8.3µM
C/C(=C\c1ccc(N)cc1)c1nc2ccccc2[nH]1	Shiga inhibitor 61, CHX counter 49
CC(=O)Nc1ccc(NC(=O)C/C(C)=N/NC(=O)c2cccc3ccccc23)cc1	none
NS(=O)(=O)c1ccc(Sc2ccc3c(c2)CCC3)nc1	none
CN1CCc2c(sc(NC(=O)C3COc4ccccc4O3)c2C(N)=O)C1 (configuration not stated)	CHX counter 22
Cc1ccsc1C(=O)OCC(=O)NC1CCCCC1C (configuration not stated)	none (no result: Shiga inhibitor, FBPA Giardia inh, CHX counter, NS1 inh)
Cc1cc(C)c2c(-c3ccc(-c4ccc(C(F)(F)F)cc4)cc3)cc(=O)oc2c1	none (no result: Pf growth 96h, NS1 inh, Pf growth 48h)
CC(=O)Oc1oc(-c2ccccc2)nc1C=Nc1ccccc1	none (no result: FBPA Giardia inh)
CCOC(=O)c1ccc(-c2c(-c3ccc4c(c3)OCO4)noc2-c2ccsc2)cc1F	Pf growth 96h inconclusive, Pf growth 48h inconclusive
CCOC(=O)Cn1c(=O)c(-c2ccccc2N)nc2ccccc21	CHX counter 25
CC(C)(C)c1cc(CP(=O)(c2ccccc2)c2ccccc2)cc(C(C)(C)C)c1O	CHX counter 12.7, Pf growth 96h inconclusive, Pf growth 48h inconclusive (no result: Shiga inhibitor)
CO[C@H]1COC(=O)C/C=C\[C@H](C)[C@@H](OC)COC(=O)[C@H](C)COC(=O)C/C=C\[C@@H]1C	none (no result: Shiga inhibitor, CHX counter, Pf growth 96h, NS1 inh, Pf growth 48h)
Cc1cccc(OCC(=O)NCC(=O)N/N=C/c2cc(Br)cc(Br)c2O)c1	none
Cc1cc(-c2ccccc2)n2ncc(C#N)c2n1	none (no result: Pf growth 48h)

Screens (PubChem)
